We go through 40 compounds from PubChem BioAssay AID434955 (Southern Research Specialized Biocontainment Screening …, 2010).

As a reminder, the inhibition is the relative decrease from the control value, in per cent.

A short description of this experiment: beta-lactam sensitization of Mtb H37Rv, H37Rv (AID 434955).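 Further: growth measured after seven days incubation then overnight dye step; 0% = bacteria only wells and 100% = bacteria with antibiotic.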 To be noted: M. tuberculosis H37Rv growth with meropenem, percent inhibition, at 25 µM.
[1] abbreviates: measured here: primary screen without meropenem.

Among all 330,000 compounds or so, about 880 (0.27%) were called active. Roughly 1% stayed inconclusive and do not appear here. How the calls were made is not given here. A selection follows.

For `CC(C)(C)C1CCc2c(sc3nc(SCC(N)=O)nc(N)c23)C1` (stereo not given), the inhibition was 99.1% (inactive) (stronger effect = higher value) and 99.3% under setting [1].

For `Brc1ccc(Nc2c3c(nc4ncnn24)CCC3)cc1`, the inhibition (stronger effect = higher value) was -0.68% (inactive) and the inhibition under setting [1] was -2.17%.

Take `O=C(NCC(=O)N1CCN(c2ccccc2O)CC1)c1ccc2ccccc2c1`: the inhibition (stronger effect = higher value) was 10.4% (inactive) and the inhibition under setting [1] was 3.65%.

Take `CCN(CCn1cccn1)C(=O)CC1C(=O)NCCN1Cc1cccc(OC)c1OC` (stereo not given): the inhibition (stronger effect = higher value) was -2.12% (inactive) and the inhibition under setting [1] amounted to 0.4%.

`CC(C)CCN1CCN(Cc2cn[nH]c2C2CCCCC2)CC1CCO` (stereo not given): the inhibition was -6.26% (inactive) (stronger effect = higher value) and 2.27% under setting [1].

Consider `CC(=O)C[C@@H](O)CC(=O)[C@H]1OC(=O)CCCCCCc2ccccc21`, for which the inhibition runs as follows: (stronger effect = higher value) 1.26% (inactive); under setting [1], -0.35%.

As to `C[C@H](CO)N1C[C@H](C)[C@@H](CN(C)S(=O)(=O)c2ccc(F)cc2)Oc2c(NC(=O)Nc3ccccc3)cccc2C1=O`, the inhibition was 5.19% (inactive) (stronger effect = higher value) and 4.04% under setting [1].

`CC1=CC(=O)C=CC1(C)C(Cl)(Cl)Cl` (stereo not given): the inhibition runs as follows: (stronger effect = higher value) -0.23% (inactive); under setting [1], 1.78%.

For `CCC(C)NCC(=O)Nc1ccc([N+](=O)[O-])cc1C(=O)Nc1ccccc1F` (stereo not given), the inhibition reads like this: (stronger effect = higher value) -6.32% (inactive); under setting [1], 3.29%.

Turning to `CC1CC(C)CN(S(=O)(=O)c2cccc(C(=O)N3C(=O)c4cccc(N)c4C3=O)c2)C1` (stereo not given), the inhibition by setting is: (stronger effect = higher value) -7.74% (inactive); under setting [1], -0.88%.

Consider `Cc1c(C)c(C)c(S(=O)(=O)N2CCC3(CC2)OCCO3)c(C)c1C`, for which the inhibition is, setting by setting: (stronger effect = higher value) -2.23% (inactive); under setting [1], -3%.

For the compound `C[C@H]1CN([C@@H](C)CO)C(=O)Cc2cc(NS(C)(=O)=O)ccc2O[C@@H]1CN(C)CC1CC1`, the inhibition (stronger effect = higher value) is -11.2% (inactive) and the inhibition under setting [1] was 2.75%.

With `Cc1ccc2nc(-c3ccc(NC(=O)CN(C)S(=O)(=O)c4ccccc4)cc3)sc2c1`, the inhibition was 11.9% (inactive) (stronger effect = higher value) and 3.33% under setting [1].

Take `CCOC(=O)c1ccc(NC(=O)c2ccc(NC(=O)C3CCCO3)cc2)cc1` (stereo not given): the inhibition by setting is: (stronger effect = higher value) 79.3% (inactive); under setting [1], 83.3%.

`CCn1c(/C=N/NC(=O)c2ccc(OC)cc2)nc2ccccc21`: the inhibition (stronger effect = higher value) was 99.1% (inactive) and the inhibition under setting [1] turned out to be 99.4%.

For the compound `O=C(Nc1ccc(F)cc1F)N1CCCN(CCOc2ccccc2)CC1`, the inhibition was -1.99% (inactive) (stronger effect = higher value) and -0.11% under setting [1].

In the case of `CSc1sc(C(=O)NNC(=O)c2ccc(Cl)cc2)c2c1C=CCC2`, the inhibition is -5.38% (inactive) (stronger effect = higher value) and 4.57% under setting [1].

With `Cc1oc2c(F)c(F)c(F)c(F)c2c1S(=O)(=O)Nc1cccc(C(F)(F)F)c1`, the inhibition was 5.72% (inactive) (stronger effect = higher value) and 5.66% under setting [1].

`Cc1ccc(NC(=O)c2nc[nH]c2C(=O)N2CCCCC2)c(C(=O)c2ccccc2)c1`: the inhibition is 9.07% (inactive) (stronger effect = higher value) and 12.6% under setting [1].

Take `O=C1NC(c2ccccc2)CCC1(Cl)Cl` (stereo not given): the inhibition is, setting by setting: (stronger effect = higher value) 0.94% (inactive); under setting [1], 1.7%.

In the case of `COc1ccc(C)cc1NC(=O)C(OC(=O)c1cccc(S(=O)(=O)N(C)c2ccccc2)c1)c1ccccc1` (stereo not given), the inhibition runs as follows: (stronger effect = higher value) -1.94% (inactive); under setting [1], 9.6%.

On to `CCOc1ccc2ccccc2c1/C=N/NC(=O)c1c(C)cc(C)[nH]c1=O`, for which the inhibition by setting is: (stronger effect = higher value) -16.1% (inactive); under setting [1], -1.48%.

Take `O=C(NCCCCCCCCCNC(=O)C(F)(F)F)C(F)(F)F`: the inhibition by setting is: (stronger effect = higher value) 3.21% (inactive); under setting [1], 10.9%.

For `O=C1CC2(CC(c3ccc(Cl)cc3)=NO2)C(=O)N1c1ccccc1` (stereo not given), the inhibition (stronger effect = higher value) was -4.42% (inactive) and the inhibition under setting [1] was -1.92%.

As to `CCCCC1(C(=O)OCC)NC(c2ccc(O)cc2)C2C(=O)N(c3ccccc3)C(=O)C21` (stereo not given), the inhibition is, setting by setting: (stronger effect = higher value) -5.62% (inactive); under setting [1], -0.56%.

For `O=C(CCCNS(=O)(=O)c1cccc2nsnc12)NCCN1CCN(c2ccccc2F)CC1`, the inhibition by setting is: (stronger effect = higher value) -11.3% (inactive); under setting [1], -10.3%.

Take `CCOc1ccc(NC(=S)NC(=O)/C=C/c2ccc(OC)cc2)c([N+](=O)[O-])c1`: the inhibition is, setting by setting: (stronger effect = higher value) -1.27% (inactive); under setting [1], 1.54%.

As to `CSc1ccccc1NC(=O)c1ccc2c(c1)CCN2S(C)(=O)=O`, the inhibition (stronger effect = higher value) was -1.11% (inactive) and the inhibition under setting [1] is -0.34%.

Consider `CCOC(=O)c1c(S(=O)(=O)Nc2ccc(CN3CCC(C)CC3)cc2)c(C)n(C)c1C`, for which the inhibition by setting is: (stronger effect = higher value) -2.23% (inactive); under setting [1], 3.26%.

Turning to `Cc1ccc(S(=O)(=O)N2CCC(C(=O)OCC(=O)N(C)c3ccccc3)CC2)cc1C`, the inhibition (stronger effect = higher value) is -8.73% (inactive) and the inhibition under setting [1] is -4.4%.

`CC(=O)NC1(c2ccc(F)cc2)CCN(C(=O)c2c(F)cccc2F)CC1`: the inhibition was 8.64% (inactive) (stronger effect = higher value) and 0.61% under setting [1].

Take `O=C(NCC1CCCO1)C(C(=O)c1ccccc1)n1cc(Cl)ccc1=O` (stereo not given): the inhibition runs as follows: (stronger effect = higher value) 6.75% (inactive); under setting [1], -1.73%.

`O=C(NCc1ccc(F)cc1)C1CCN(C(=O)Nc2ccc(F)cc2)CC1`: the inhibition is -23.9% (inactive) (stronger effect = higher value) and -6% under setting [1].

With `CC(Nc1nc(C(F)(F)F)nc2ccccc12)c1cccs1` (stereo not given), the inhibition runs as follows: (stronger effect = higher value) 4.44% (inactive); under setting [1], 8.98%.

Turning to `CCOC(=O)C1=C(CCc2ccccc2)NC(=O)NC1c1ccc2ccccc2c1` (stereo not given), the inhibition was 30% (inactive) (stronger effect = higher value) and 52.5% under setting [1].

For the compound `COc1ccccc1NC(=O)COC(=O)CNC(=O)C1CCCCC1`, the inhibition is -1.14% (inactive) (stronger effect = higher value) and -2.95% under setting [1].

As to `CN(C)Cc1ccccc1C1(O)c2ccccc2CSc2ccccc21` (stereo not given), the inhibition is -0.96% (inactive) (stronger effect = higher value) and 2.09% under setting [1].

On to `CCN(CC)CCn1c(=S)[nH]c2ncccc2c1=O`, for which the inhibition is, setting by setting: (stronger effect = higher value) -13.3% (inactive); under setting [1], -17.8%.

For `CC(=O)Nc1ccc(N2C(=O)CC(Sc3nccc(C)n3)C2=O)cc1` (stereo not given), the inhibition was -4.91% (inactive) (stronger effect = higher value) and -1.37% under setting [1].

For `CCOc1ccc(CNC(=O)CCC(=O)N2CCSc3ccccc32)cc1`, the inhibition reads like this: (stronger effect = higher value) -9.71% (inactive); under setting [1], -7.82%.
